Compound activity deposited in PubChem BioAssay by Sanford-Burnham Center for Chemical Genomics.
TIM10 inh = growth inhibitors of isogenic TIM10 control yeast, primary screen, counter-screen for tim10-1 yeast inhibitor project, luminescence, uHTS. S. cerevisiae TIM10 strain growth, BacTiter-Glo luminescence, 24 h. inhibition, % at 10 µM. hit rate 1.4% among 330,000. AID 463195, 2010;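 active means inhibition of 40% or more at the single tested concentration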;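 further: wild-type TIM10 isogenic control strain grown at permissive 25 °C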
NALP3 yeast inh = NALP3 inflammasome inhibitors in reconstituted yeast, primary screen, luminescence, uHTS. hit rate 0.39% among 330,000. AID 2825, 2010. Yeast reconstituted NLRP3/ASC/caspase-1, beta-gal luminescence, 24 h. inhibition, % at 10 µM;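 active means inhibition of 50% or more; inactive means inhibition below 50%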;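 further: plate controls were induced DMSO wells for no effect and uninduced yeast grown without galactose for full effect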
tim23-1 inh = growth inhibitors of tim23-1 mutant yeast, primary screen, luminescence, uHTS. S. cerevisiae tim23-1 growth, BacTiter-Glo luminescence, 24 h. inhibition, % at 20 µM. hit rate 1.3% among 330,000. AID 463212, 2010;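 active means growth inhibition of the mutant yeast at or above 50%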;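 further: temperature-sensitive mutant grown at 25 °C; plate controls were DMSO-treated mutant yeast for no effect and medium wells lacking yeast for full effect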
tim10-1 inh = growth inhibitors of tim10-1 mutant yeast, primary screen, luminescence, uHTS. S. cerevisiae tim10-1 ts strain growth, BacTiter-Glo, 24 h. inhibition, % at 20 µM. hit rate 2.2% among 330,000;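 active means inhibition of at least 40%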;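 further: mutant grown at 25 °C; 0% = DMSO wells with yeast and 100% = wells holding no yeast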
NALP1 inh = NALP1 inflammasome inhibitors in reconstituted yeast, colorimetric, S. cerevisiae, triplicate retest | S. cerevisiae NALP1/ASC/caspase-1 growth, X-gal OD620, 72 h | inhibition, % at 10 µM | hit rate 0.61% among 280,000 | AID 2071, 2009; in the data active means inhibition mostly above about 24%, no sharp cut-off; inactive means mostly below about 32%
* = called active by the depositor; . = no result given. In the library only some 4% were active in any assay of this set; here they are far more common.

SMILES	TIM10 inh	NALP3 yeast inh	tim23-1 inh	tim10-1 inh	NALP1 inh
CCOC(=O)C(NS(=O)(=O)c1ccccc1)(C(F)(F)F)P(=O)(OCC(C)C)OCC(C)C (centres undefined)	31	8	34	27	34*
CCSc1nnc(Cc2cc(=O)[nH]c(=O)[nH]2)n1-c1cc(C)ccc1C	-7	19	5	-2	28*
CC(C(=O)Nc1ccc(S(=O)(=O)N2CCCCC2)cc1)N1CCN(c2ccccn2)CC1 (centres undefined)	13	-2	11	12	-1
CN(C(=O)CC(=O)Nc1ccc(Cl)c(Cl)c1)c1ccccc1	16	11	12	15	-15
CCCc1nn(C)c(C(=O)Nc2ccc(C)c(C)c2)c1Cl	-10	16	3	0	28
COc1ccc(S(=O)(=O)N2CCCC(C(=O)NC3CCCCC3)C2)cc1 (centres undefined)	18	10	-3	5	34*
FC(F)(F)c1nnc2ccc(N3CCCC3)nn12	4	18	2	-7	2
CN(C)CCCN(C(=O)c1ccc2c(c1)CCCC2)c1nc2ccc(F)cc2s1	17	41	22	32	47*
CC(C)(C)c1cc(C(=O)NCCN2CCCC2)cc(C(C)(C)C)c1	15	16	-4	3	108*
FC(F)(F)c1cccc(Nc2cc(-c3ccccc3)nc3ncnn23)c1	21	18	20	28	.
Cc1ccc(NC2=C(NC(=O)c3ccccc3)C(=O)c3ccccc3C2=O)cc1Cl	22	49	41	29	65*
O=C(O)Cc1ccc(NC(=O)Nc2ccc(Br)cc2)cc1	1	3	10	14	32*
Cc1cccc(C(=O)Nc2nnc(S(=O)(=O)N3CCC(C)CC3)s2)c1	10	4	30	35	40*
O=C(NCc1ccco1)c1ccc(Oc2ccccc2)cc1	12	35	22	24	40*
COc1ccc(-c2cc(C(=O)N3CCCC3)no2)cc1	-13	35	14	8	9
CCc1ccc(OCC(=O)OC2CCS(=O)(=O)C2)cc1 (centres undefined)	12	14	22	21	25*
O=C(c1ccc(N2CCOCC2)cc1[N+](=O)[O-])N1CCOCC1	7	15	3	-6	34*
Cc1ccc(-c2cc(N)n(-c3ccc(F)cc3)n2)cc1	16	27	11	21	29*
O=C(Nc1ccncc1)Nc1ccc(Cl)cc1Cl	-47	23	8	0	30*
CCOCCn1c(N2CCCC2)nc2c1c(=O)n(C)c(=O)n2C	1	8	-7	-14	-6
COc1cc2c(cc1CNC[C@H]1O[C@@H](n3cnc4c(N)ncnc43)[C@H](O)[C@@H]1O)OCO2	-5	-10	-11	-5	.
COc1cc2c3nnc(-c4ccc(F)cc4)c-3cn(Cc3ccc(F)cc3)c2cc1OC	1	10	17	7	35*
CC(C)(C)[C@@H]1C=C(C(=O)NCc2ccccc2)O[C@H](OCc2ccc(CO)cc2)C1	9	18	23	19	4
CCCCNC(=O)Nc1ncn[nH]1	-3	14	6	4	40*
CC(=O)c1cccc(NC(=O)COc2ccccc2C(=O)c2cc(C#N)c(=O)n(C3CCCCC3)c2)c1	-3	6	12	26	18
SMILES	TIM10 inh	NALP3 yeast inh	tim23-1 inh	tim10-1 inh	NALP1 inh
CC(=O)Nc1cc2c3c(c1)CCC(=O)N3CCC2	-2	9	5	11	17
CC[C@]1(C(=O)OC)[C@H]2C(=O)N(C)C(=O)[C@H]2[C@H]2CN=C(SCc3ccc(C#N)cc3)N21	-4	.	23	10	.
CCc1noc(C)c1C(=O)N(C)CC(=O)Nc1ccc(F)c(F)c1F	1	-1	13	6	.
COc1ccc(-c2nc(CS(=O)(=O)CC(=O)NCCCN3CCN(C)CC3)c(C)o2)cc1	-1	15	10	3	16
CCCCn1c(N)c(N(CCC(C)C)C(=O)C2CCCN(C(=O)c3ccc(Cl)cc3)C2)c(=O)[nH]c1=O (centres undefined)	-4	0	10	-1	.
CCCC(C)c1nnc(NC(=O)C2CCCO2)s1 (centres undefined)	4	24	3	2	33*
CC(NCc1ccc(F)cc1)C(=O)NC1CCCCC1 (centres undefined)	-7	9	6	10	44*
O=C(CSc1cnc2ccccc2n1)c1ccc(F)cc1	17	19	-19	23	29
C(=C\c1ccco1)/C=N/n1cnnc1	8	-3	-4	11	22*
Cc1ccccc1/C=c1\s/c(=C\C(=O)C(C)(C)C)[nH]c1=O	2	9	34	34	-13
